The source of these data is PubChem BioAssay (Tox21).

The nature of assay [1]: qHTS assay to test for compound auto fluorescence at 535 nm (green) in HEK293 cells (AID 720680).
Assay [2] can be described thus: qHTS assay to test for compound auto fluorescence at 460 nm (blue) in HEK293 cell free culture (AID 720681). The procedure, abridged: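 Compounds were added to cell-free DMEM with 10% FBS and fluorescence read directly. The blue channel used 405 nm excitation and 460 nm emission, with triamterene as the reference fluorophore.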
Assay [3] is described as follows: qHTS assay to test for compound auto fluorescence at 535 nm (green) in HEK293 cell free culture (AID 720682). The procedure, abridged:
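No cells present: wells hold DMEM supplemented with 10% FBS, into which compound or vehicle is pinned. Green emission is then recorded (485 nm excitation, 535 nm emission) and scaled to fluorescein.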

The nature of assay [4]: qHTS assay to test for compound auto fluorescence at 590 nm (red) in HEK293 cell free culture (AID 720683). Summed up:
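Cell-free wells of DMEM with 10% FBS received compound, and intrinsic fluorescence was read at excitation/emission 540/590 nm. Values expressed as equivalence to Rose Bengal sodium.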

Assay [5] is described as follows: qHTS assay to test for compound auto fluorescence at 590 nm (red) in HepG2 cell free culture (AID 720684). Summed up: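 Rose Bengal sodium served as the reference for red signal. Test compounds were dispensed into serum-containing MEM (10% FBS) without cells, and plates were read at 540/590 nm.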
A short description of assay [6]: qHTS assay to test for compound auto fluorescence at 460 nm (blue) in HepG2 cell free culture (AID 720685). Summed up: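 Cell-free plates of MEM plus 10% FBS received 23 nL compound or DMSO vehicle; blue-channel (405/460 nm) intensity scored against triamterene as reference fluorophore.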
The nature of assay [7]: qHTS assay to test for compound auto fluorescence at 535 nm (green) in HepG2 cell free culture (AID 720686).
Assay [8] is described as follows: qHTS assay to test for compound auto fluorescence at 460 nm (blue) in HepG2 cells (AID 720687). Summed up:
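HepG2 cells in MEM with 10% FBS, attached overnight at 37 C, were exposed to compound or DMSO for 1 hr at 37 C, 5% CO2. Blue fluorescence was read at 405/460 nm, with triamterene as reference fluorophore.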

For assay [9], the target named is Glucocorticoid receptor (Homo sapiens) (UniProt P04150). Nature of the assay: qHTS assay to identify small molecule agonists of the glucocorticoid receptor (GR) signaling pathway (AID 720691; active = well fitted activation curve with a large enough effect in the signal ratio in the repeat runs, not every such curve was filed as active; the % refers to the signal ratio; also: potency is read from the fitted curve at half-maximal effect). The settings on record: GR-bla HeLa, beta-lactamase reporter ratio, 18 h; activation: at 62.4 µM (top of the series). The procedure, abridged: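 Measures GR pathway activation through a GRE-beta-lactamase reporter stably integrated in HeLa cells, with 18 h compound treatment at 37 C and fluorescence detection using a FRET substrate.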

Assay [10] shares this target. Kind of assay: qHTS assay to identify small molecule antagonists of the glucocorticoid receptor (GR) signaling pathway (AID 720692; active = well fitted inhibition curve with a large enough effect in the signal ratio in the repeat runs, not every such curve was filed as active; the % refers to the signal ratio; also: potency is read from the fitted curve at half-maximal effect). Summed up:
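Tox21 10K library screened in concentration-response for blockade of dexamethasone (5 nM final)-induced GRE-bla reporter activity in HeLa cells; 18 h treatment, fluorescence read.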

Results filed as inconclusive are left out. Some compounds were tested as several samples or in several runs, with calls that do not always agree. The source made the active and inactive calls. Unless noted, calls follow the shape of the dose curve; as a rule, active = well fitted curve in the direction sought with a large enough effect in the repeat runs; inconclusive = weak or mixed curves; inactive = flat fitted curve, though single readings scatter.

Glucocorticoid receptor (Homo sapiens), sequence (P04150 whole entry, looked up): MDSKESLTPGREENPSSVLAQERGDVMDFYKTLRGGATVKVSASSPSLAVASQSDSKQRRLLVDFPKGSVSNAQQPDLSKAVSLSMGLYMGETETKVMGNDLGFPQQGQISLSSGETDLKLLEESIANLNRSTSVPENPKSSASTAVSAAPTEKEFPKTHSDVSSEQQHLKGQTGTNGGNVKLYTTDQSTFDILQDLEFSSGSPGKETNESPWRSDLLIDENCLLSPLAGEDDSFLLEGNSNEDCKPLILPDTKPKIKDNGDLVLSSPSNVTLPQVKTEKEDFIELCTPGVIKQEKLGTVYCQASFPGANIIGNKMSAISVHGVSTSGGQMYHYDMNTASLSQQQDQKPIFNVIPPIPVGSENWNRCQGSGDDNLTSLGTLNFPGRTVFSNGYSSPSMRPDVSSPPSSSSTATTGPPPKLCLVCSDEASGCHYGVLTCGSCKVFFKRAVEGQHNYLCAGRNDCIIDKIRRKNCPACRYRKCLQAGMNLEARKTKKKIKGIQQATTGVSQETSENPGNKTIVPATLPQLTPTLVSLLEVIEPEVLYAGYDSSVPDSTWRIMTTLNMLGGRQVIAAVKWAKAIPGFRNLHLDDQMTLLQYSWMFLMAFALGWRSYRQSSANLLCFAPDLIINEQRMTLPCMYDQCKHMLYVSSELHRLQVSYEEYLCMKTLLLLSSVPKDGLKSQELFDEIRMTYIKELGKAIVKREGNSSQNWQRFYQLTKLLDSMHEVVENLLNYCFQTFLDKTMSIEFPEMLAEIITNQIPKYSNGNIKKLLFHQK

On to `CO[C@H]1[C@@H](O)[C@H](N)[C@@H](O[C@H]2O[C@H]([C@H](C)N)CC[C@H]2N)[C@H](O)[C@@H]1N(C)C(=O)CN`, for which the Potency entry in [1], in [2], in assay [3], in assay [4], in assay [5] and in assay [7] was “inactive” in each case. In addition, the Potency entry in [9] and in assay [10] was “inactive” each time. The result in assay [6] and in assay [8] was inactive.
With `CC(O)[C@@H]1NC(=O)[C@H](CCCCN)NC(=O)[C@@H](Cc2c[nH]c3ccccc23)NC(=O)[C@H](Cc2ccccc2)NC(=O)[C@@H](NC(=O)[C@H](N)Cc2ccccc2)CSSC[C@@H](C(=O)N[C@H](CO)[C@@H](C)O)NC1=O` (stereo partly drawn), the Potency result in [1], in assay [2], in assay [3], in assay [4], in [5] and in [7] was “inactive” throughout. For the same molecule, the Potency entry in assay [9] and in [10] was “inactive” each time. Besides, the molecule was classed as inactive in assay [6] and in [8].
Regarding `CO[C@@H]1[C@@H](O[C@@H]2O[C@H](C)[C@@H](O[C@H]3C[C@@](C)(O)[C@@H](OC(=O)CC(C)C)[C@H](C)O3)[C@H](N(C)C)[C@H]2O)[C@@H](CC=O)C[C@@H](C)[C@@H](O)/C=C/C=C/C[C@@H](C)OC(=O)C[C@H]1O`, the Potency entry in assay [1], in assay [2], in [3], in assay [4], in assay [5] and in [7] was “inactive” each time. Moreover, the Potency entry in assay [10] is “inactive”. Moreover, the molecule was called inactive in [6] and in assay [8]. Moreover, the Potency in [9] was 4.25 µM (active) and inactive.
As for `C=CCCCCCCCCC(=O)OC`, the Potency entry in [1], in [2], in assay [3], in assay [4], in assay [5] and in [7] was “inactive” each time. Also, the Potency entry in assay [9] and in assay [10] was “inactive” in each case. Moreover, the molecule was classed as inactive in assay [6] and in [8].
With `Cc1onc(-c2ccccc2)c1C(=O)N[C@@H]1C(=O)N2[C@@H]1SC(C)(C)[C@@H]2C(=O)O`, the Potency entry in [1], in assay [2], in assay [3], in [4], in assay [5] and in assay [7] was “inactive” throughout. The Potency result in [9] and in assay [10] was “inactive” in each case. Besides, the molecule was classed as inactive in assay [6] and in assay [8].
As for `CC(C)CN(C[C@@H](O)[C@H](Cc1ccccc1)NC(=O)O[C@H]1CO[C@H]2OCC[C@H]21)S(=O)(=O)c1ccc(N)cc1`, the Potency entry in [1], in assay [2], in [3], in assay [4], in assay [5] and in assay [7] was “inactive” each time. The Potency result in [9] and in assay [10] was “inactive” throughout. The outcome in assay [6] and in [8] was inactive.
In the case of `Cc1cccc(C)c1NC(=O)NC1=CCCN1C`, the Potency entry in assay [1], in [2], in assay [3], in assay [4], in [5] and in assay [7] was “inactive” each time. Also, the Potency entry in assay [9] and in assay [10] was “inactive” throughout. Further, the molecule was classed as inactive in assay [6] and in [8].
Consider `CS(=O)(=O)OCCCNCCCOS(C)(=O)=O`, for which the Potency result in assay [1], in [2], in assay [3], in assay [4], in assay [5] and in [7] was “inactive” each time. Besides, the Potency result in assay [9] and in assay [10] was “inactive” throughout. The call in assay [6] and in [8] was inactive.
Regarding `Nc1nc2c(c(=O)[nH]1)N(C=O)C(CNc1ccc(C(=O)N[C@@H](CCC(=O)O)C(=O)O)cc1)CN2` (stereo partly drawn), the Potency result in assay [1], in assay [2], in [3], in [4], in assay [5] and in assay [7] was “inactive” in each case. Also, the Potency entry in assay [9] and in assay [10] was “inactive” in each case. Further, the molecule was called inactive in assay [6] and in assay [8].
For the molecule `CCCCCCCCCCCCOCCCN`, the Potency result in assay [1], in [2], in [3], in [4], in assay [5] and in [7] was “inactive” throughout. In addition, the Potency entry in assay [9] and in assay [10] was “inactive” each time. In addition, the molecule was called inactive in [6] and in assay [8].
Regarding `C/C1=C2N=C(/C=C3N=C(/C(C)=C4\[N-][C@@](C)([C@@H]5N=C1[C@](C)(CCC(=O)NCC(C)OP(=O)(O)O[C@H]1[C@@H](O)[C@@H](n6cnc7cc(C)c(C)cc76)O[C@@H]1CO)[C@H]5CC(N)=O)[C@@](C)(CC(N)=O)[C@@H]4CCC(N)=O)[C@@](C)(CC(N)=O)[C@@H]\3CCC(N)=O)C(C)(C)[C@@H]/2CCC(N)=O.CC(=O)O.[Co]` (stereo partly drawn), the Potency entry in assay [1], in assay [2], in assay [3], in assay [4], in assay [5] and in assay [7] was “inactive” in each case. The Potency entry in assay [9] and in [10] was “inactive” each time. In addition, the call in assay [6] and in assay [8] was inactive.
Take `CCCc1ccc(C(=O)O)cc1`: the Potency result in assay [1], in [2], in assay [3], in [4], in [5] and in assay [7] was “inactive” in each case. The Potency entry in [9] and in assay [10] was “inactive” each time. In addition, the result in assay [6] and in [8] was inactive.
Consider `CCCCCCCCCCCCCCCCSCC(COC)COP(=O)([O-])OCC[N+](C)(C)C` (stereo not drawn), for which the Potency entry in assay [1], in assay [2], in assay [3], in assay [4], in assay [5] and in [7] was “inactive” throughout. For the same molecule, in [9], the Potency result is “inactive”. Besides, the result in assay [6] and in assay [8] was inactive. In addition, in assay [10], the Potency was 23.9 µM (active).
`COc1cc(S(C)=O)ccc1-c1nc2ncccc2[nH]1` (stereo not drawn): the Potency result in assay [1], in assay [2], in assay [3], in assay [4], in assay [5] and in [7] was “inactive” each time. For the same molecule, the Potency result in assay [9] and in [10] was “inactive” throughout. Moreover, the molecule was called inactive in [6] and in [8].
Take `C=C[C@]1(C)C[C@@H](OC(=O)CSCCN(CC)CC)[C@]2(C)[C@H](C)CC[C@]3(CCC(=O)[C@H]32)[C@@H](C)[C@@H]1O`: the Potency result in assay [1], in assay [2], in assay [3], in assay [4], in assay [5] and in [7] was “inactive” each time. Moreover, the Potency result in [10] was “inactive”. Further, the molecule was called inactive in [6] and in assay [8].
Take `C[N+]1(C)[C@@H]2CC(OC(=O)C(O)(c3cccs3)c3cccs3)C[C@H]1[C@@H]1O[C@@H]12` (stereo partly drawn): the Potency entry in assay [1], in assay [2], in assay [3], in assay [4], in [5] and in assay [7] was “inactive” each time. Besides, the Potency result in assay [10] is “inactive”. For the same molecule, the result in assay [6] and in [8] was inactive.
`COc1ccccc1N1CCN(CCCC(=O)c2ccc(F)cc2)CC1`: the Potency entry in assay [1], in assay [2], in assay [3], in assay [4], in [5] and in assay [7] was “inactive” in each case. Besides, the Potency entry in [9] and in [10] was “inactive” throughout. In addition, the result in assay [6] and in [8] was inactive.
On to `CC(C)CN(C[C@@H](O)[C@H](Cc1ccccc1)NC(=O)O[C@@H]1CCOC1)S(=O)(=O)c1ccc(N)cc1`, for which the Potency result in assay [1], in assay [2], in [3], in assay [4], in assay [5] and in assay [7] was “inactive” each time. The Potency entry in [9] and in assay [10] was “inactive” each time. Moreover, the molecule was called inactive in assay [6] and in [8].
